Values joined by “and” are separate entries in the source; they are usually repeats but may differ in a detail not shown here. Equal values may be shown once. Results filed as inconclusive are left out. Some compounds were tested as several samples or in several runs, with calls that do not always agree. Active and inactive are the calls of the source. Unless noted, calls come from the whole dose curve.
Assays:
[1] = biological target: Peroxisome proliferator-activated receptor gamma (Homo sapiens) (UniProt P37231); experiment: qHTS assay for small molecule antagonists of peroxisome proliferator-activated receptor gamma signaling (AID 588537; active = well fitted inhibition curve with a large enough effect in the signal ratio, with a control signal flat, not every such curve was filed as active; the % refers to the signal ratio; note: potency is the fitted concentration of half-maximal effect)
Method in brief: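 PPAR-gamma-UAS-bla HEK293 cells (3000/well, 1% charcoal/dextran-stripped FBS) were preincubated 6-6.5 h at 37 C, given titrated compounds, then stimulated with 50 nM rosiglitazone for 16 h. Beta-lactamase activity was read with CCF4 dye; IC50 came from Hill fits.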

[2] = biological target: Vitamin D3 receptor (Homo sapiens) (UniProt P11473); experiment: qHTS assay for small molecule antagonists of vitamin D receptor signaling (AID 588541);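 note: receptor activated by calcitriol during compound treatment; series mostly up to about 77 µM; % is set by controls: 0 for no effect and ±100 for the full control effect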
Method in brief: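 VDR-UAS-bla HEK293T cells (2000/well, 2% charcoal-stripped FBS) were treated with titrated compounds plus 1-alpha,25-dihydroxyvitamin D3 (50 nM or 3 nM final) for 16 h at 37 C. CCF4 beta-lactamase fluorescence was read; Hill fits gave IC50.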

[3] = biological target: Vitamin D3 receptor (Homo sapiens) (UniProt P11473); experiment: qHTS assay for small molecule agonists of vitamin D receptor signaling (AID 588543);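 note: 0% = DMSO basal and 100% = reference agonist control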
Method in brief: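 Agonist-mode beta-lactamase reporter: HEK293T VDR-UAS-bla cells in charcoal-stripped 2% FBS, compound series 16 h 37 C, CCF4 2 h RT. EC50 from Hill fit, scaled against DMSO and 50 nM calcitriol control.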

[4] = qHTS assay for small molecule agonists of retinoid X receptor alpha signaling (AID 588544); conditions: HEK293T RXRa-UAS-bla, beta-lactamase reporter, 18 h; 530 nm emission;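 for activation: 0% = DMSO basal wells and 100% = reference agonist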
[5] = biological target: Retinoic acid receptor RXR-alpha (Homo sapiens) (UniProt P19793); experiment: as above
[6] = biological target: Thyroid hormone receptor beta (Homo sapiens) (UniProt P10828); experiment: qHTS assay for small molecule agonists of thyroid hormone receptor beta signaling (AID 588545);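 note: 0% = DMSO only and 100% = 10 nM T3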
Method in brief: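 Stimulation of a TR-driven beta-lactamase reporter was quantified in GripTite HEK 293 cells. Compound series ran for 18 hrs; curves were normalized to T3 and DMSO controls and fitted to yield EC50.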

[7] = qHTS assay for small molecule antagonists of retinoid X receptor alpha signaling (AID 588546; active = well fitted inhibition curve with a large enough effect in the signal ratio, with a control signal flat, not every such curve was filed as active; the % refers to the signal ratio;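 note: cells stimulated with 9-cis-retinoic acid as agonist; % is set by controls: 0 for no effect and ±100 for the full control effect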); conditions: HEK293T RXRa-UAS-bla, beta-lactamase ratio, antagonist mode; measured here: W530 green channel, cytotoxicity proxy
Method in brief: (§1)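 Beta-lactamase reporter inhibition, read as CCF4 fluorescence ratio (ex 405, em 460/530 nm) after 2 h at RT. HEK293T UAS-bla cells, 2500/well, were stimulated with 9-cis-RA at 500 or 100 nM final alongside test compound for 18 h at 37 C.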

[8] = biological target: Retinoic acid receptor RXR-alpha (Homo sapiens) (UniProt P19793); experiment: as above; conditions: HEK293T RXRa-UAS-bla, beta-lactamase ratio, antagonist mode
Method in brief: as §1

[9] = biological target: Thyroid hormone receptor beta (Homo sapiens) (UniProt P10828); experiment: qHTS assay for small molecule antagonists of thyroid hormone receptor beta signaling (AID 588547; active = well fitted inhibition curve with a large enough effect in the signal ratio, with a control signal flat, not every such curve was filed as active; the % refers to the signal ratio;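 note: cells stimulated with 0.4 nM T3 agonist during compound exposure; series mostly up to about 77 µM; % is set by controls: 0 for no effect and ±100 for the full control effect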); conditions: TR-UAS-bla HEK293, beta-lactamase ratio, antagonist mode, 18 h
Method in brief: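 TR-UAS-bla GripTite HEK293 cells in 2% charcoal/dextran FBS medium were preincubated 4 h at 37 C, given compound (0.59 nM to 92 uM) plus 0.4 nM T3 (final) for 18 h, then CCF4 for 2 h at RT; Hill fit gave IC50.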

[10] = biological target: Voltage-gated inwardly rectifying potassium channel KCNH2 (Homo sapiens) (UniProt Q12809); experiment: qHTS Assay for Small Molecule Inhibitors of the Human hERG Channel Activity (AID 588834; active = well fitted curve in the direction sought with a large enough effect; an effect the other way counts as inactive or inconclusive;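 note: top concentration of the series differs between compounds; % is set by controls: 0 for no effect and ±100 for the full control effect; lower thallium flux fluorescence means stronger hERG block; nearly all actives have a fitted effect of over 50% in size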)
Method in brief: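 Kinetic FDSS fluorescence; U2OS + hERG BacMam (~100 virus particles/cell); FluxOR Tl+ flux; ~10 min cpd; AC50 (Hill).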

[11] = biological target: Luciferin 4-monooxygenase (Photinus pyralis) (UniProt P08659); experiment: Biochemical firefly luciferase enzyme assay for NPC (AID 624030; active = well fitted curve in the direction sought with a large enough effect; an effect the other way counts as inactive or inconclusive;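 note: purified P. pyralis luciferase at 10 nM with luciferin and ATP substrate; series mostly up to about 59 µM; 0% = DMSO and -100% = full luciferase inhibition by PTC124 control; nearly all actives have a fitted effect of over 70% in size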)
Method in brief: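 Counter-screen for direct inhibition of the luciferase enzyme by approved-drug library compounds, run at 10 nM enzyme in 50 mM Tris acetate (final). Luminescence was read within 5 min of enzyme-buffer addition and normalized to PTC124 versus DMSO (0%).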

[12] = S16 Schwann cell viability assay (CellTiter-Glo assay) (AID 624031; active = well fitted curve in the direction sought with a large enough effect; an effect the other way counts as inactive or inconclusive; note: nearly all actives have a fitted effect of over 70% in size; note: potency is the fitted concentration of half-maximal effect)
Method in brief: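 Counter-screen for cytotoxicity: parental S16 rat Schwann cells lacking the PMP22 reporters, treated 24 h with compound, viability from cellular ATP by CellTiter-Glo luminescence, normalized to DMSO (0%) and no-cell wells.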

[13] = S16 Schwann cell PMP22 intronic element firefly luciferase assay (AID 624032; active = well fitted curve in the direction sought with a large enough effect; an effect the other way counts as inactive or inconclusive; note: nearly all actives have a fitted effect of over 30% in size; note: potency is the fitted concentration of half-maximal effect)
Method in brief: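 Rat S16 Schwann cells stably carrying a PMP22 intronic element-driven Fluc reporter were seeded overnight, then exposed to compounds for 24 h at 37 °C. Luminescence was normalized to PTC124 (positive control) and DMSO (0% activity).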

[14] = qHTS assay for small molecule agonists of the antioxidant response element (ARE) signaling pathway (AID 651741; active = well fitted activation curve with a large enough effect in the signal ratio; the % refers to the signal ratio; note: potency is the fitted concentration of half-maximal effect; for activation: % of control where 0% means no effect)
Method in brief: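 ARE-bla HepG2 cells (beta-lactamase reporter under ARE control) were plated at 2,000 cells/well, preincubated 5 h at 37 C/5% CO2, then treated with DMSO-dissolved compounds for 16 h at 37 C; LiveBLAzer B/G FRET substrate added, fluorescence read after 2 h at room temperature.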

[15] = S16 Schwann cell PMP22 intronic element beta-lactamase assay (AID 624044);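 note: 0% = DMSO and -100% = potassium clavulanate positive control; nearly all actives have a fitted effect of over 15% in size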
Method in brief: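 Rat S16 Schwann cells with beta-Lac driven by a PMP22 intronic element, compound-treated 24 h at 37 °C. LiveBLAzer FRET B/G read: 460 nm normalized to potassium clavulanate vs DMSO; 535 nm FRET as viability; concentration-effect curves classified.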

[16] = biological target: Glutaminase kidney isoform, mitochondrial (Homo sapiens) (UniProt O94925); experiment: qHTS for Inhibitors of Glutaminase (GLS): LOPAC Validation (AID 624146; active = well fitted curve in the direction sought with a large enough effect; an effect the other way counts as inactive or inconclusive;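 note: glutamate product detected by oxidase and peroxidase coupled Amplex red fluorescence gain; series mostly up to about 46 µM; % is set by controls: 0 for no effect and ±100 for the full control effect; nearly all actives have a fitted effect of over 60% in size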)
Method in brief: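 Two-point fluorescence kinetic (t0, 30 min RT) for hKGA; glutamate detected via glutamate oxidase–HRP–Amplex Red. Substrate: 1 mM L-glutamine solution; buffer 45 mM KH2PO4, pH 8.2.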

[17] = biological target: Glucagon-like peptide 1 receptor (Homo sapiens) (UniProt P43220); experiment: qHTS of GLP-1 Receptor Agonists: LOPAC Validation (AID 624148; active = well fitted curve in the direction sought with a large enough effect; an effect the other way counts as inactive or inconclusive;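 note: 0% is about no effect; higher luminescence signal means agonism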)
Method in brief: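 HEK293 cells stably co-expressing a cAMP-responsive luciferase reporter and a hypersensitive GLP-1R were plated 12 h at 37 °C and exposed to compounds for 4-6 hr at 37 °C, 5% CO2. Luminescence was read 12 min after adding detection reagent.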

[18] = qHTS of Nrf2 Activators: LOPAC Validation (AID 624149; active = well fitted curve in the direction sought with a large enough effect; an effect the other way counts as inactive or inconclusive; note: 0% is about no effect)
Method in brief: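 ARE reporter activation measured in AREc32 firefly luciferase cells after 24 hr compound exposure; Steady-Glo luminescence.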

[19] = HTS Assay for Allosteric Antagonists of the Human D2 Dopamine Receptor: Hit Validation in HTRF (AID 624455; active = well fitted curve in the direction sought with a large enough effect; an effect the other way counts as inactive or inconclusive;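 note: stable D1 dopamine receptor cell line scored for blocking the D1 response; % is set by controls: 0 for no effect and ±100 for the full control effect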)
Method in brief: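 Signal from an HTRF read-out in D1-expressing stable cells gave hit activity as inhibition of the D1 response.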

Chain of Voltage-gated inwardly rectifying potassium channel KCNH2 (Homo sapiens) (Q12809 whole entry, looked up): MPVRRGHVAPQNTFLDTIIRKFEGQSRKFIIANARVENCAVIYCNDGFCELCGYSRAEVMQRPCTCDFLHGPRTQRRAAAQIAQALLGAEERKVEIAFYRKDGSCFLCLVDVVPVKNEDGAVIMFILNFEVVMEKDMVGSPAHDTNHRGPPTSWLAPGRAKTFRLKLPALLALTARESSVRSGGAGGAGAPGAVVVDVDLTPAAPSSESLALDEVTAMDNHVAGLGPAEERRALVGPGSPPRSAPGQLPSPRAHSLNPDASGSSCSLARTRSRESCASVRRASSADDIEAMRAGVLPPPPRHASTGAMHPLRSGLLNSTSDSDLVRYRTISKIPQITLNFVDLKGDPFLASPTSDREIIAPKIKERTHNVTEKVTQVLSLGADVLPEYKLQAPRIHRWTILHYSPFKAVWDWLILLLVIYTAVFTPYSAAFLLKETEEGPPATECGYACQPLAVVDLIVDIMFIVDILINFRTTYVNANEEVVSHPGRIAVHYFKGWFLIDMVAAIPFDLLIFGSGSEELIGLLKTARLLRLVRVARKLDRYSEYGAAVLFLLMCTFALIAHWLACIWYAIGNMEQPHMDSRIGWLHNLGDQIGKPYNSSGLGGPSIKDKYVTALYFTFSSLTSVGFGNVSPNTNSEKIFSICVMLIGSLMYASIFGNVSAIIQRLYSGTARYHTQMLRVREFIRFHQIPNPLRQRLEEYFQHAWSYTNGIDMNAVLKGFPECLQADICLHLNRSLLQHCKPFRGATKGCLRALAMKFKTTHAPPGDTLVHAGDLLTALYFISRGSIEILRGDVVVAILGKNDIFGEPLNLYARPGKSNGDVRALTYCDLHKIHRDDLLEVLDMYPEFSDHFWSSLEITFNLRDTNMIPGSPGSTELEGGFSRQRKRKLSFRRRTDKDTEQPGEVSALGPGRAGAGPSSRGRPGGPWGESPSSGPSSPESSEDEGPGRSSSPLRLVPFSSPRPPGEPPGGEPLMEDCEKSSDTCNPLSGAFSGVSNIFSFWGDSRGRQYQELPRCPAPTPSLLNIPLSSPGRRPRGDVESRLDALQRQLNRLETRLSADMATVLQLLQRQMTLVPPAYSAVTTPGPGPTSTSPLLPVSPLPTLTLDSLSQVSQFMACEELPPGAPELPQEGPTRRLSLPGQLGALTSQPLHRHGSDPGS
Chain of Luciferin 4-monooxygenase (Photinus pyralis) (P08659 whole entry, looked up): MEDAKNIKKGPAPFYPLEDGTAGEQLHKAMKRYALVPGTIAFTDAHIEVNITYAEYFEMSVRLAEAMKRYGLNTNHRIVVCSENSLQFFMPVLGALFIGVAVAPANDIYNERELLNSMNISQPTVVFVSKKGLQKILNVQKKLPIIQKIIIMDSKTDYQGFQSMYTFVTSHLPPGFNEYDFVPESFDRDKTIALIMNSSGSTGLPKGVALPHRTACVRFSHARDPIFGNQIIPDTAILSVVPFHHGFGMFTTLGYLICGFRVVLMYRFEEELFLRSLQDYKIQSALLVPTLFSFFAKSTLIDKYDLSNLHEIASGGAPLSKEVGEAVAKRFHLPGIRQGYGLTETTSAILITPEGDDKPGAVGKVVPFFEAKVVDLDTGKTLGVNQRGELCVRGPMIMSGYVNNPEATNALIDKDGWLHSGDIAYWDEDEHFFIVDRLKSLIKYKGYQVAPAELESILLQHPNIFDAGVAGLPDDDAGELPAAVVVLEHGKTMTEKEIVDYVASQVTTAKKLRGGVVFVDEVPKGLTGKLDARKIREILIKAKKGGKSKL
Chain of Vitamin D3 receptor (Homo sapiens) (P11473 whole entry, looked up): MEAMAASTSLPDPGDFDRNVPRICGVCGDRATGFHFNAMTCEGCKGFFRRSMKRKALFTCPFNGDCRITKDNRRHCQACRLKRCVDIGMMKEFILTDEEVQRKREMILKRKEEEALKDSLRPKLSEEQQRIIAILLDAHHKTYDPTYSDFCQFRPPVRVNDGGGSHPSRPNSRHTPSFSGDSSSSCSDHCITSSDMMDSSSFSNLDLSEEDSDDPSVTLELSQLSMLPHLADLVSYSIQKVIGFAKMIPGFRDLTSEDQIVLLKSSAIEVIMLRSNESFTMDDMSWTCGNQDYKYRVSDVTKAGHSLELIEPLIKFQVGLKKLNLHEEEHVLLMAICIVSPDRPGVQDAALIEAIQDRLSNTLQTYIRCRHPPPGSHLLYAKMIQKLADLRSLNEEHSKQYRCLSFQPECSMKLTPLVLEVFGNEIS
Chain of Retinoic acid receptor RXR-alpha (Homo sapiens) (P19793 whole entry, looked up): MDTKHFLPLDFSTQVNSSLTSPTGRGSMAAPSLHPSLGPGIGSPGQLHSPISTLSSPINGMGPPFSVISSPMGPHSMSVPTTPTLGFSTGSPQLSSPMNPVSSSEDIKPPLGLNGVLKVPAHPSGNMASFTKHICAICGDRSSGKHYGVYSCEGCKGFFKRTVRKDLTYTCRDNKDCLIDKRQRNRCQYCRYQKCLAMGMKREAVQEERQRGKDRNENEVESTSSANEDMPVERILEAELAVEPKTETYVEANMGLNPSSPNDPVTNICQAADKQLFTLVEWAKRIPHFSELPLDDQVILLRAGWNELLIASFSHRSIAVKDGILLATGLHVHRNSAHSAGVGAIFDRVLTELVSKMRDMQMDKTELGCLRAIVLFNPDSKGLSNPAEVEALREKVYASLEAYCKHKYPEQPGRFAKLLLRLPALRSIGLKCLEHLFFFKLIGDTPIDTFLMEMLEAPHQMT
Chain of Peroxisome proliferator-activated receptor gamma (Homo sapiens) (P37231 whole entry, looked up): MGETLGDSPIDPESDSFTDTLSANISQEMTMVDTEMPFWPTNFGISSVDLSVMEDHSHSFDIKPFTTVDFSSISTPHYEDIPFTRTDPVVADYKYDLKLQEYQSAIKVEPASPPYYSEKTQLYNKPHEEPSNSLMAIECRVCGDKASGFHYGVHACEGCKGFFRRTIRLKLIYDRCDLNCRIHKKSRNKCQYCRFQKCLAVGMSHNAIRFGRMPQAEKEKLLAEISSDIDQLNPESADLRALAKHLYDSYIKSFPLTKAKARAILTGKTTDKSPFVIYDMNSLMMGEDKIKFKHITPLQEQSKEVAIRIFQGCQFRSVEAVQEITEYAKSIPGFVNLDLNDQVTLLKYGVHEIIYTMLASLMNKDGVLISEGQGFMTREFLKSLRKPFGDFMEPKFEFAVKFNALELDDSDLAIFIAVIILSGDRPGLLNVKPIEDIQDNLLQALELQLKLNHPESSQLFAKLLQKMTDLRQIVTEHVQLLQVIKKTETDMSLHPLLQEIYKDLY
Chain of Thyroid hormone receptor beta (Homo sapiens) (P10828 whole entry, looked up): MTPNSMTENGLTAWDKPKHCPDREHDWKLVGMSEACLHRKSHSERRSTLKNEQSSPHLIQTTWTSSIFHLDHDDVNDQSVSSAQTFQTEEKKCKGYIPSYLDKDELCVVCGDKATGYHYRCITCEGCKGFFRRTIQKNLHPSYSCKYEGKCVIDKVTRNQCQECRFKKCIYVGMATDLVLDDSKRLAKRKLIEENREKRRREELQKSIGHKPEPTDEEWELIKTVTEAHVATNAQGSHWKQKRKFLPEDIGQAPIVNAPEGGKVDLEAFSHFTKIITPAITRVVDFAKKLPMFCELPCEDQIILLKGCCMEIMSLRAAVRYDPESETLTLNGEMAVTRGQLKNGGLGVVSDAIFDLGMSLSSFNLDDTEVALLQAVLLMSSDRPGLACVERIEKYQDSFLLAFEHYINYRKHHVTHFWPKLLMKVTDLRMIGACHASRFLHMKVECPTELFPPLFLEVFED
Chain of Glutaminase kidney isoform, mitochondrial (Homo sapiens) (O94925 whole entry, looked up, canonical isoform): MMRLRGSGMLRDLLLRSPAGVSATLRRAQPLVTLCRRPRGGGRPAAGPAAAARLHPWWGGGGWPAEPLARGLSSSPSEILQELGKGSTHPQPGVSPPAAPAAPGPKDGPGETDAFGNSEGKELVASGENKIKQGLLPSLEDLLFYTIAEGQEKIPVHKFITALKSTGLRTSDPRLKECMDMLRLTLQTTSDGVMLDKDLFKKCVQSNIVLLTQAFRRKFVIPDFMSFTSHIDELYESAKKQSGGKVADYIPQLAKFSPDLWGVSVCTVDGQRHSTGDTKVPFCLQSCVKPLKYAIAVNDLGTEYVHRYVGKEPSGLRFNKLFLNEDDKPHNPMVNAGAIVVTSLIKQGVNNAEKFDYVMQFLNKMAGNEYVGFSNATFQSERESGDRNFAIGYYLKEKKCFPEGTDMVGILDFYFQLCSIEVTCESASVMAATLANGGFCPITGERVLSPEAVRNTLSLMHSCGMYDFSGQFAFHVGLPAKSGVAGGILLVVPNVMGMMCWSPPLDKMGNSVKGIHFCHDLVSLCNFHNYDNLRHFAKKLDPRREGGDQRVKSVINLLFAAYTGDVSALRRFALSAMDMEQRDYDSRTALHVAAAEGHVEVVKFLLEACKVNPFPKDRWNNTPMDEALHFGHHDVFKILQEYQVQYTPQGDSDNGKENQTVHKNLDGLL
Chain of Glucagon-like peptide 1 receptor (Homo sapiens) (P43220 whole entry, looked up): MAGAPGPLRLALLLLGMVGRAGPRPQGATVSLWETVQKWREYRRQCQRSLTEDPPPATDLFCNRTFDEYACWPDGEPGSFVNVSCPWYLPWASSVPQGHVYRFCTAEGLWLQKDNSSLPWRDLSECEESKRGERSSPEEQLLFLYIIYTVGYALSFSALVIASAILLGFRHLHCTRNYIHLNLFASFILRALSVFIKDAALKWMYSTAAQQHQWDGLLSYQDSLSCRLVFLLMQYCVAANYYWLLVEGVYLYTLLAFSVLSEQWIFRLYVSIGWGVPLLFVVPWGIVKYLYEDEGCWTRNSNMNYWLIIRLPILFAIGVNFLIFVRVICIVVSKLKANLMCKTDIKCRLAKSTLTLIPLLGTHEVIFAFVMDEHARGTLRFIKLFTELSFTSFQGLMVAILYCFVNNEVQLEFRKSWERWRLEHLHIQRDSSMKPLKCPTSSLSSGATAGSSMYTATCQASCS

CCOC(=O)c1ccccc1C(=O)OCC
2.09% and -11.6% and -7.65%: max response [7]
inactive: Potency [1] | Potency [2] | outcome [3] | Potency [5] | outcome [6] | max response [8] 8.73% and 2.69% and 2.16% | activity change % (negative = inhibition) [9] 9.23% and -2.29% and -1.86% | Potency [10] | Potency [11] | Potency [12] | Potency [13] | Potency [14]
-7.23% and 2.92%: max response [4]

Clc1ccccc1Cl
-11.2%: max response [4]
inactive: Potency [2] | outcome [3] | Potency [5] | outcome [6] | max response [8] 14.3% | Potency [10] | Potency [12] | Potency [13] | Potency [15]
5.72%: max response [7]

C[C@H]1CCC[C@H](O)CCCCCc2cc(O)cc(O)c2C(=O)O1
7.61%: max response [7]
13%: max response [4]
inactive: Potency [1] | Potency [5] | max response [8] -34.3% | Potency [10] | Potency [11] | Potency [12] | Potency [15]

ClC=C(Cl)Cl
-0.484% and -8.25%: max response [7]
inactive: Potency [1] | Potency [5] | outcome [6] | max response [8] 5.36% and -18.5% | activity change % (negative = inhibition) [9] -2.56% | Potency [10] | Potency [11] | Potency [12] | Potency [13] | Potency [14]
-19%: max response [4]

O=C(NCNC(=O)NC1C(=O)NC(=O)N1CO)NC1C(=O)NC(=O)N1CO (stereo not drawn)
0.0503%: max response [4]
inactive: Potency [1] | Potency [5] | outcome [6] | max response [8] -8.07% | activity change % (negative = inhibition) [9] -0.544% | Potency [10] | Potency [11] | Potency [12] | Potency [13] | Potency [15] | Potency [14]
-13%: max response [7]

CCCSP(=O)(OCC)SCCC
-12.4%: max response [7]
-4.11%: max response [4]
inactive: Potency [1] | Potency [2] | outcome [3] | Potency [5] | outcome [6] | max response [8] -0.503% | activity change % (negative = inhibition) [9] 4.95%

N#CN
-6.13%: max response [7]
4.27%: max response [4]
inactive: Potency [1] | Potency [2] | outcome [3] | Potency [5] | outcome [6] | max response [8] -9.07% | Potency [10] | Potency [11] | Potency [12] | Potency [13] | Potency [15] | Potency [14]

CCCCCl
-8.74%: max response [7]
inactive: Potency [2] | outcome [3] | Potency [5] | outcome [6] | max response [8] 21% | Potency [10] | Potency [12] | Potency [13] | Potency [15] | Potency [14]
-0.522%: max response [4]

CC(C)(C)c1cc(O)ccc1O
inactive: Potency [5] | outcome [6] | max response [8] 0.473% and -17.4% | Potency [10] | Potency [11] | Potency [12] | Potency [15]
23.9% and 27.4%: max response [4]
active: Potency [13] 7.21 µM and 28.7 µM
10.2% and -11%: max response [7]
inactive and 44.7 µM (active): Potency [1]

O=Cc1ccco1
9.13%: max response [7]
-14.8%: max response [4]
inactive: Potency [2] | outcome [3] | Potency [5] | outcome [6] | max response [8] -1.1% | activity change % (negative = inhibition) [9] -3.01% | Potency [10] | Potency [12] | Potency [13] | Potency [15] | Potency [14]

S=C=S
inactive: Potency [2] | outcome [3] | Potency [5] | outcome [6] | max response [8] 10.2% | activity change % (negative = inhibition) [9] 5.87% | Potency [10] | Potency [12] | Potency [13] | Potency [15] | Potency [14]
-8.84%: max response [7]
-8.91%: max response [4]

COCC(C)N(C(=O)CCl)c1c(C)csc1C (stereo not drawn)
inactive: outcome [3] | outcome [6] | Potency [10] | Potency [11] | Potency [12] | Potency [13]
active: Potency [1] 39.8 µM | Potency [14] 15.4 µM

[O]=[Cr](=[O])([OH])[O][Cr](=[O])(=[O])[OH]
7.42% and 14.4%: max response [7]
inactive: Potency [2] | outcome [3] | outcome [6] | max response [8] -10.4% and -3.4% | activity change % (negative = inhibition) [9] -20.9% | Potency [10] | Potency [11] | Potency [15]
active: Potency [12] 4.05 µM and 2.87 µM | Potency [14] 7.5 µM

[O]=[Cd]
-14.7%: max response [7]
inactive: Potency [1] | Potency [2] | outcome [3] | Potency [5] | outcome [6] | max response [8] -2.87% | activity change % (negative = inhibition) [9] -10.1% | Potency [10] | Potency [12] | Potency [13] | Potency [15] | Potency [14]
-12.6%: max response [4]

O=C1C=CC(=O)C=C1
4.26%: max response [7]
active: Potency [14] 47.3 µM
-3.86%: max response [4]
inactive: Potency [1] | Potency [5] | outcome [6] | max response [8] -9.47% | activity change % (negative = inhibition) [9] -10.9% | Potency [10] | Potency [16] | outcome [17] | Potency [18] | Potency [19]

Oc1cc(Cl)c(Cl)cc1Cl
-8.67%: max response [4]
inactive: Potency [1] | Potency [5] | outcome [6] | max response [8] -11.3% and 1.52% | activity change % (negative = inhibition) [9] 5.32% and 6.79% | Potency [10] | Potency [13] | Potency [15]
active: Potency [14] 42.2 µM
-1.91% and -9.59%: max response [7]

O=C(O)C(Cl)(Cl)Cl
inactive: Potency [1] | Potency [2] | outcome [3] | Potency [5] | outcome [6] | max response [8] -6.5% | activity change % (negative = inhibition) [9] 2.2% and 9.95% | Potency [10] | Potency [11] | Potency [12] | Potency [13] | Potency [15] | Potency [14]
-1.09%: max response [7]
-1.61% and -5.9%: max response [4]

From PubChem BioAssay (NCATS)
